Measurements from ChEMBL document CHEMBL3988442, “University of Dundee, Small-Polar-MMV Screening Library” (2021).
For some assays here: Measured potencies and affinities stand elsewhere.

Columns and labels:
Design in all cases: scale not given: direction of the effect not stated beside the values
[1] = target: Protein translocase subunit SecA (Escherichia coli (strain K12)) (UniProt P10408); assay: Assay to Identify E. coli SecA ATPase Inhibitors; format: functional; details: 30 µM
[2] = target: T1, Ubiquitin-activating enzyme e1, putative (Leishmania donovani (strain BPK282A1)) (UniProt E9BSI1); assay: Leishmania donovani Ubiquitin Activating Enzyme (LdE1); format: functional; details: 30 µM
T1 sequence (whole entry): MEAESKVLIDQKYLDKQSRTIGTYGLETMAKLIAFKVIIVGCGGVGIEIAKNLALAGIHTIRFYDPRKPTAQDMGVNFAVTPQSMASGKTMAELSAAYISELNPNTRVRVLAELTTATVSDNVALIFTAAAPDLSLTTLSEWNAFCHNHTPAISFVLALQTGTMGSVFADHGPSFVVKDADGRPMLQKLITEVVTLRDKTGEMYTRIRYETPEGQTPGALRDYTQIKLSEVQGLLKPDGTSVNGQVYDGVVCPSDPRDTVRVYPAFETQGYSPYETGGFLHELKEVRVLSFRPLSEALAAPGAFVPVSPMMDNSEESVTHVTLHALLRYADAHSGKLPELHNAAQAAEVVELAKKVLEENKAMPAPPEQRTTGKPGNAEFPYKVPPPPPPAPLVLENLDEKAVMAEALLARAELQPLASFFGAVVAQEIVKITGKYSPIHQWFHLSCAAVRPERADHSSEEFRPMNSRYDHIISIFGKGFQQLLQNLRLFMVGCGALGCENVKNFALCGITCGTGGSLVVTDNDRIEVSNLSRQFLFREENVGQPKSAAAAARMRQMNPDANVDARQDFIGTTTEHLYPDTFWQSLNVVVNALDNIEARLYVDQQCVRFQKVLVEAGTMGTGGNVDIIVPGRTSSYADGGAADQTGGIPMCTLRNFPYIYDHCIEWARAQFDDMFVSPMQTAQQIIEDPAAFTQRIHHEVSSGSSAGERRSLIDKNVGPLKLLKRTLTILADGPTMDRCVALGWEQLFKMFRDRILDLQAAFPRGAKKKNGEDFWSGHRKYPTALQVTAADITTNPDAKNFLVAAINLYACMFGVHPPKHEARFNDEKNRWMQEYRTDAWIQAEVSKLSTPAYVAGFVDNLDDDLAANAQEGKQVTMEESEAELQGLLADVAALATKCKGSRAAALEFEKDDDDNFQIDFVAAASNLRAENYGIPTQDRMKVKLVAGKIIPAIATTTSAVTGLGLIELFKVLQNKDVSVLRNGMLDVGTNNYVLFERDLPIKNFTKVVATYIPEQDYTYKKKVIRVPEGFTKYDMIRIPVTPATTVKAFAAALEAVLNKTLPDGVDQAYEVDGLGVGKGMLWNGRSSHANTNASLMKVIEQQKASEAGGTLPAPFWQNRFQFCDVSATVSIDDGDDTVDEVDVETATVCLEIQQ

[3] = target: AMP-activated protein kinase, AMPK (Homo sapiens) (UniProt P54646+O43741+P54619+Q9UGJ0+Q9Y478+Q13131+Q9UGI9); assay: AMP-dependent Kinase enzyme assay. An in vitro enzyme assay that detects ADP turnover that is directly proportional to AMPK activity. This uses naive AMPK that is activated during the assay with MK-8722; format: functional; details: 30 µM
[4] = target: Sialic acid-binding Ig-like lectin 9 (Homo sapiens) (UniProt Q9Y336); assay: Hs-Siglec9 ALPHAscreen SOP 20170721; details: 10 µM
Sialic acid-binding Ig-like lectin 9 (Homo sapiens), sequence (Q9Y336 whole entry): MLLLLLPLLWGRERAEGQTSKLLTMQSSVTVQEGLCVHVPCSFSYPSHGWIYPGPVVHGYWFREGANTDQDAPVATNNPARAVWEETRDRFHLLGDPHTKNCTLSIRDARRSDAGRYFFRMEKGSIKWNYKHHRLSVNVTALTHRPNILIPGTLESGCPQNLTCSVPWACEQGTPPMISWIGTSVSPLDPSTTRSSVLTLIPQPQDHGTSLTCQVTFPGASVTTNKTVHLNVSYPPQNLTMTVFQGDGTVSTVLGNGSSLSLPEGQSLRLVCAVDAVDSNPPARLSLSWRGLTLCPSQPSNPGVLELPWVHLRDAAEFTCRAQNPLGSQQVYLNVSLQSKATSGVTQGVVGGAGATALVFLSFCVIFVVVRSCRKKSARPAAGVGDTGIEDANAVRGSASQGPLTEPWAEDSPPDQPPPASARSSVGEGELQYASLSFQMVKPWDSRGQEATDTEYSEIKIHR

Trypanosoma cruzi = assay: Trypanosoma cruzi phosphomannomutase and mannose-1-phosphate guanylyltransferase assay; format: functional; details: 10 µM
[5] = target: T2, Arginase-2, mitochondrial (Homo sapiens) (UniProt P78540); assay: in vitro enzyme assay to detect the production of urea directly proportional to the activity of Arginase II; format: functional; details: 33.3 µM; further: in the data most compounds retested in dose-response had high values
T2 sequence (whole entry): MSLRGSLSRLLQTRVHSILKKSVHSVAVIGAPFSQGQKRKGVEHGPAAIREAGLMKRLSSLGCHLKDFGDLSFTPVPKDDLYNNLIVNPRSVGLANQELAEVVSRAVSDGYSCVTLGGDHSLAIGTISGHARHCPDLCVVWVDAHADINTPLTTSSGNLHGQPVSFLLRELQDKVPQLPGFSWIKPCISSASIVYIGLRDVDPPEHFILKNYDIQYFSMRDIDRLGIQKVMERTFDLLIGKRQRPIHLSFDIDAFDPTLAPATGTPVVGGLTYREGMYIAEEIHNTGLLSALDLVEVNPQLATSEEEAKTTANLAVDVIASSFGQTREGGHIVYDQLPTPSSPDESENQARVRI

[6] = target: T3, Proteasome subunit beta (Trypanosoma cruzi) (UniProt O96673); assay: Trypanosoma cruzi proteasome chymotrypsin-like activity (TcProtChymo) assay.; further: in the data most compounds retested in dose-response had high values; format: functional; details: 9.37 µM
T3 sequence (whole entry): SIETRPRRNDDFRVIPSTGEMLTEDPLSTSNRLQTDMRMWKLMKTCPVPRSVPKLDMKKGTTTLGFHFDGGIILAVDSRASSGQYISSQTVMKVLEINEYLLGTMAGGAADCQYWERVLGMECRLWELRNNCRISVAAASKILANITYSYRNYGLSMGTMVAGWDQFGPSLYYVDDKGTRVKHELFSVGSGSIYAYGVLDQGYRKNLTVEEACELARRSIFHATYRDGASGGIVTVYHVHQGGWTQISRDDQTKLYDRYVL

Homo sapiens = species: Homo sapiens; assay: To identify inhibition of the IFN signalling (Jak-Stat) pathway via expression of an eGFP reporter gene under the control of an IFN-stimulated response element (ISRE) containing MxA promoter.; format: functional; details: 30 µM
[7] = target: T4, Tyrosyl-tRNA synthetase, putative (Trypanosoma cruzi (strain CL Brener)) (UniProt Q4DSP6); assay: Trypanosoma cruzi tyrosyl tRNA synthetase (TcYRS) _High Tyrosine SOP; format: functional; details: 30 µM; further: in the data most compounds retested in dose-response had high values
T4 sequence (whole entry): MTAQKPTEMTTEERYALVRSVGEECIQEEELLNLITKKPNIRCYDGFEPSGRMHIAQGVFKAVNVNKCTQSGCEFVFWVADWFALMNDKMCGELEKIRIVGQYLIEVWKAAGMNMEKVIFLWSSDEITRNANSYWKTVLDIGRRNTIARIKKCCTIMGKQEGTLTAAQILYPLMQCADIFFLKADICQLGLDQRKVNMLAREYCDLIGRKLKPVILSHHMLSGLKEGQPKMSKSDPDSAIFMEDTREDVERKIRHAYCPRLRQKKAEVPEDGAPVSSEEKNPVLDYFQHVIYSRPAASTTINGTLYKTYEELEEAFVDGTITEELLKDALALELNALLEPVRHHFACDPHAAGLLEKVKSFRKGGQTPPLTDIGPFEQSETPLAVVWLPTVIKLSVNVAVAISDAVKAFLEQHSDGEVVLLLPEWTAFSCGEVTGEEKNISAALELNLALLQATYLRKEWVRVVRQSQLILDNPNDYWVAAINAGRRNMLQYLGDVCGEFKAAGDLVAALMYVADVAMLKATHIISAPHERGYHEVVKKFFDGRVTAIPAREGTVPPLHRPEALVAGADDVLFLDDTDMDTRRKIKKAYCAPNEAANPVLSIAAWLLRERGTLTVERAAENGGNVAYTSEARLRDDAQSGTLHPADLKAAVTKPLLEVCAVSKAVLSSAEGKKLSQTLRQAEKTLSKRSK

[8] = target: T4, Tyrosyl-tRNA synthetase, putative (Trypanosoma cruzi (strain CL Brener)); assay: Trypanosoma cruzi tyrosyl tRNA synthetase (TcYRS) SOP; format: functional; details: 30 µM
[9] = target: Chromo domain-containing protein 1 (Saccharomyces cerevisiae (strain ATCC 204508 / S288c) (Baker's yeast)) (UniProt P32657); assay: ScCHD-1 Enzyme Inhibition Assay; format: functional; details: 30 µM; further: in the data most compounds retested in dose-response had high values
Chromo domain-containing protein 1 (Saccharomyces cerevisiae (strain ATCC 204508 / S288c) (Baker's yeast)), sequence (P32657 whole entry, the tested form may be a part): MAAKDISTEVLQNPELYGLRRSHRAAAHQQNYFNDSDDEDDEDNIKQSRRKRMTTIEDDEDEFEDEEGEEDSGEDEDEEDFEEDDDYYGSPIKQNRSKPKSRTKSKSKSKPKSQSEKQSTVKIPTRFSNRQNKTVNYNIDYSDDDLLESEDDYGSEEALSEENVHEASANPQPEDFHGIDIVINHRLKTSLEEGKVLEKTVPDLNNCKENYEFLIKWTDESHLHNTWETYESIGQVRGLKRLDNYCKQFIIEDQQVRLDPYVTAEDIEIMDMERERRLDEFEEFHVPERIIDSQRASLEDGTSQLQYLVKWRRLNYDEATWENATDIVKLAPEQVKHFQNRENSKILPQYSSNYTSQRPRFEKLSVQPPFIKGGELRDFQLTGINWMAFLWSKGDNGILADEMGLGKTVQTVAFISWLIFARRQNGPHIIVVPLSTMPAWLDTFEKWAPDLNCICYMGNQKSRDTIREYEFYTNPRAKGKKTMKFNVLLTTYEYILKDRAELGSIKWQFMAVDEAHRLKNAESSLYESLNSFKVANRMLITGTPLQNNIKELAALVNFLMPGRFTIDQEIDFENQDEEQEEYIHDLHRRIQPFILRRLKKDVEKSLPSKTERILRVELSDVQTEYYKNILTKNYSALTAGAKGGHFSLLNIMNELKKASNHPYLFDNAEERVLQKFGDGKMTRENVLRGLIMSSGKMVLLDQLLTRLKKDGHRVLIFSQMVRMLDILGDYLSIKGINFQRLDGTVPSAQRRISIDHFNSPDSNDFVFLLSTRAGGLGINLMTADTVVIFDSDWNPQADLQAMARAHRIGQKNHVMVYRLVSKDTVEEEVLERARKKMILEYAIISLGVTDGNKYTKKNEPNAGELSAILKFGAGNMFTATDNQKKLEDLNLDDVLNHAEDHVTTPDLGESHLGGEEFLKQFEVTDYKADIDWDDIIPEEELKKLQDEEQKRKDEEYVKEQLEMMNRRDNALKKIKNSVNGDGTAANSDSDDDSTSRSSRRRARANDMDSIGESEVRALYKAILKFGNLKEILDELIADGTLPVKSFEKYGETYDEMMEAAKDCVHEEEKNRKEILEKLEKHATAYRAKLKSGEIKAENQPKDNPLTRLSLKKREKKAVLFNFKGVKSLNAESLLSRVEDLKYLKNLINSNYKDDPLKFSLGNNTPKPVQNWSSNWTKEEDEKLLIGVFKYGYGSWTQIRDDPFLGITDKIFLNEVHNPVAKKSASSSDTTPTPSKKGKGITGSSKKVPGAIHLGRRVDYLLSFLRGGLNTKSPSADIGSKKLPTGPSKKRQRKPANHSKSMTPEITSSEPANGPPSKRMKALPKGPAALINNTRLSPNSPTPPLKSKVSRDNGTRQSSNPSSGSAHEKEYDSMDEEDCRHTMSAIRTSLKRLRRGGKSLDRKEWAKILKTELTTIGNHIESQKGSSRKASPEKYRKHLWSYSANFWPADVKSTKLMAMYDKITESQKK

Protein translocase subunit SecA (Escherichia coli (strain K12)), sequence (P10408 whole entry): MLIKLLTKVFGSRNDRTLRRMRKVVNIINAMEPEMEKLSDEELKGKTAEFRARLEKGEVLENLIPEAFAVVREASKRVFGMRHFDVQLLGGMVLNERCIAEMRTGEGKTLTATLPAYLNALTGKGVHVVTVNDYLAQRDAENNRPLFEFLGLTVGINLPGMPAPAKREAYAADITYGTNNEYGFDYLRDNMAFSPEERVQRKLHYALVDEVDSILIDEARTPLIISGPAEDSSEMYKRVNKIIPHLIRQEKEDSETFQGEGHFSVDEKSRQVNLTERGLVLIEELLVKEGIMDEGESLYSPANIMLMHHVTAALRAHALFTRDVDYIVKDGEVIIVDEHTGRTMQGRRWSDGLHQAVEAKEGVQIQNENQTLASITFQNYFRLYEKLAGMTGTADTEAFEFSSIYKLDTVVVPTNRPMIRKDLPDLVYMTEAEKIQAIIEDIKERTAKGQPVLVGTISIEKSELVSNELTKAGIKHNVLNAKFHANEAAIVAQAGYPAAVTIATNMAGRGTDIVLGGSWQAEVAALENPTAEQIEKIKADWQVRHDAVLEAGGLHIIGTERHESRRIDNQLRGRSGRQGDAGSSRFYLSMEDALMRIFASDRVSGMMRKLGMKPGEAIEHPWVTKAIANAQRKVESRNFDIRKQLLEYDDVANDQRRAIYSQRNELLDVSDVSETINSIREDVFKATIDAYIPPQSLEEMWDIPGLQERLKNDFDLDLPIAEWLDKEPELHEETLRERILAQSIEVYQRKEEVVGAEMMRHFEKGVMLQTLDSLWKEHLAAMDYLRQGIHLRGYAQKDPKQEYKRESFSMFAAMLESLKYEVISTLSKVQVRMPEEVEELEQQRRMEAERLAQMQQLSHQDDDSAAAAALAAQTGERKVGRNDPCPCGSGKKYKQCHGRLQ

Row | Structure (SMILES) | Percent Effect [1] [%] | Percent Effect [2] [%] | Percent Effect [3] [%] | Percent Effect [4] [%] | Percent Effect (Trypanosoma cruzi) [%] | Percent Effect [5] [%] | Percent Effect [6] [%] | Percent Effect (Homo sapiens) [%] | Percent Effect [7] [%] | Percent Effect [8] [%] | Percent Effect [9] [%]
1 | COCC1CC2(CCN(C(=O)c3cccc(C)c3)CC2)CO1 (configuration not stated) | -0.162 | 5.2 | 3.05 | 6.28 | -1.68 | -1.94 | 1.74 | -8.87 | -3.17 | -3.85 | -5.05
2 | COCCN1CCOCC2(CCCN(Cc3ccc(C)o3)C2)C1 (configuration not stated) | -2.04 | 13.3 | 0.538 | -2.47 | 5.6 | -42.1 | 8.55 | -12.1 | 3.12 | 2.5 | -9.46
3 | COc1ccc(-c2csc(N)c2C#N)cc1OC | -2.5 | 6.67 | -9.01 | 5.81 | 4.91 | -6.16 | 7.02 | 12.1 | 1.06 | 0 | -1.98
4 | Cc1cnn(CC2CCCN2C(=O)c2cnc3n[nH]c(C)c3c2)c1 (configuration not stated) | -6.55 | 16.5 | 0.256 | -4.46 | 2.36 | 0.645 | 7.55 | 2.33 | 3.12 | 20.2 | -32.5
5 | CNC(=O)CSc1nc2c(cnn2Cc2ccc(F)cc2)c(=O)[nH]1 | -1.62 | 11 | 8.78 | 2.62 | -3.33 | 0 | 16.5 | 33.3 | 0 | 10 | -6.75
6 | CN1CCC(C(=O)NCc2nncn2-c2ccccc2)CC1=O (configuration not stated) | -2.63 | 5.41 | -5.14 | 5.74 | -3.87 | -2 | 0 | 13.5 | 4.43 | 1.24 | -2.07
7 | CCN(CC)C(=O)Nc1cc2c(cc1SC)OCCO2 | -0.336 | 8.11 | -6.12 | 9.01 | 3.71 | 27.5 | 3.47 | -7.38 | 4.95 | 8.54 | -6.4
8 | COc1c(CNC(c2nccn2C)C(C)C)c(C)nn1C (configuration not stated) | 1.37 | -5.26 | 0.924 | 13.8 | -2.07 | -2.68 | 2.84 | -7.86 | 6.37 | 0 | 4.67
9 | Cn1cc(-c2cnc(N3CCOCC3)nc2)cc1C(=O)NCCO | -0.798 | 5.33 | 1.84 | -0.344 | -8.86 | 5.83 | 8.37 | -3.42 | 0 | 6.41 | -7.59
10 | COc1ccc2c(c1)CCN(CCC(=O)O)CC2 | 0.2 | 16.2 | -5.1 | 15.3 | 1.74 | 1.91 | 13.6 | 6.58 | 5.82 | 17.1 | -1.92
11 | O=C(NCCCn1cncn1)NCC(c1ccco1)N1CCCCC1 (configuration not stated) | 1.3 | 10.4 | 2.22 | -12.8 | -5.39 | 5.26 | 17.2 | 12.4 | 4.76 | 18.8 | -13.7
12 | O=C(C1CCC1)N1CCC2(COCc3cnc(N4CCOCC4)nc32)C1 (configuration not stated) | 2.09 | 13.3 | -2.58 | -6.19 | 0.772 | -59.7 | 9.23 | -2.75 | 2.08 | 12.5 | -9.27
13 | CCCc1n[nH]c(C2CN(CCNS(=O)(=O)CC)CCO2)n1 (configuration not stated) | -1.25 | 19 | 4.75 | -2.28 | -0.718 | 1.5 | 12.9 | 18.3 | 8.33 | 15.2 | -20.1
14 | COc1ccccc1C1(C(=O)NCCN2CCOCC2)CCOCC1 | -0.484 | 10.8 | -1.78 | -1.23 | -0.0943 | -2.81 | 12.4 | -15.9 | 3.45 | 13.6 | -7.26
15 | COC(=O)c1cccc(NS(=O)(=O)c2cnc(NC(C)=O)s2)c1 | 1.56 | 6.67 | -2.6 | 1.81 | -6.09 | -8.63 | 17.4 | -6.95 | 3.17 | 0 | -6.88
16 | O=C(CCCOc1ccc(F)cc1)N1CCCC(n2cccn2)C1 (configuration not stated) | -2.63 | 13 | 4.56 | 2.38 | -3.82 | 2.74 | 6.71 | 15.8 | 2.86 | 11.8 | -14.5
17 | Cc1cc(C(=O)N2CCCC2c2nnc3n2CCCCC3)no1 (configuration not stated) | -2.02 | 6.94 | -6.41 | -2.93 | 0.291 | 2.21 | 21.1 | -18.8 | 6.32 | 12.8 | -5.42
18 | Cc1cc(CN2CCCC2c2noc(C3CC3)n2)c2ccccc2n1 (configuration not stated) | 1.53 | -16.2 | -1.25 | 5.64 | -1.39 | 9.8 | -4.49 | 94.8 | 11.9 | 3.66 | 12.8
19 | Cn1cc(C(=O)NC2CCN(C(=O)NCCSC(F)(F)F)CC2)cn1 | -1.89 | 13.9 | 2.72 | 2.15 | -1.13 | -0.215 | 13 | 8.82 | 9.38 | 17.7 | -19.9
20 | CN(C(=O)c1cc(Cl)c[nH]1)C1CCN(c2ccccn2)CC1 | -4.94 | -2.6 | -2.5 | -14.5 | 6.17 | -4 | 9.46 | -0.502 | 13.3 | 23.5 | -20.8
21 | CCn1ncc2c1CCCC2NCc1cc(Cl)c(OC)c(OC)c1 (configuration not stated) | -5.26 | 12.7 | -8.16 | 14.8 | 3.31 | 3.04 | -0.901 | 66.8 | 9.36 | 21.5 | -6.2
22 | CCCNC(=O)c1c(-n2cnnn2)sc2c1CCC2 | -1.2 | 7.89 | 4.3 | 2.22 | -9.45 | 3.55 | 9.3 | 2.78 | 5.32 | 0 | -5.31
